Assay results taken from the supplement of paper PMC4022240.
± gives the standard deviation.

T1: HaloTag-ATRX ADD domain (163-292)
T1 chain: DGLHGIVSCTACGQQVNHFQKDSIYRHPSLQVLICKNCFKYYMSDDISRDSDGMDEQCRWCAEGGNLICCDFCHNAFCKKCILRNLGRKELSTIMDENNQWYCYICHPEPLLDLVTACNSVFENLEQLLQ


Biological target: T1, HaloTag-ATRX ADD domain (163-292)
Experiment: peptide microarray binding signal (635 nm), min-max normalized on array (fraction of array maximum); higher = stronger binding
Conditions: peptide region: Unmod H1 variant; binder concentration: 50 nM
How it was run: (§1)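 Triplicate spots of histone 13-mer peptide–cellulose conjugates with a Cy3 tracer were printed on nitrocellulose and probed for 1 h at 4°C with biotin-labelled HaloTag reader fusions (10 nM to 1 μM) plus streptavidin-Alexa Fluor 647 or rabbit histone antibodies (1:10,000 to 1:2,000) plus anti-rabbit Alexa 647. An Axon GenePix 4000B read the 635 nm channel. Binding signal is the spot-triplicate mean intensity after min-max scaling within each library.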

Q: TKPGASKVATKTK [Unmod H1 variant T K P G A S K V A T K T K] was tested. Which “peptide microarray binding signal” value did it give?
A: Its value is 0.0164 ± 0.00041.

Q: Which “peptide microarray binding signal” value does the source give for KSPAKAKAVKPKA [Unmod H1 variant K S P A K A K A V K P K A] here?
A: The value was 0.0194 ± 0.0034.

Q: How did the “peptide microarray binding signal” value turn out when SKGTLVQTKGTGA [Unmod H1 variant S K G T L V Q T K G T G A] was run?
A: Its value is 0.0193 ± 0.0038.

Q: How did the “peptide microarray binding signal” value turn out when KSSKNPKKPKTVK [Unmod H1 variant K S S K N P K K P K T V K] was run?
A: The value was 0.0196 ± 0.0037.

Q: KAKKPAATRKSSK [Unmod H1 variant K A K K P A A T R K S S K] was tested. Which “peptide microarray binding signal” value did it give?
A: The value was 0.0344 ± 0.02.

Same assay, conditions: peptide region: Unmod H1 variant; binder concentration: 500 nM

Q: TKPGASKVATKTK [Unmod H1 variant T K P G A S K V A T K T K] was tested. Which “peptide microarray binding signal” value did it give?
A: Its value is 0.0137 ± 0.0012.

Q: With KSPAKAKAVKPKA [Unmod H1 variant K S P A K A K A V K P K A] as the binder, how does the “peptide microarray binding signal” value read?
A: Its value is 0.00619 ± 0.00021.

Q: With SKGTLVQTKGTGA [Unmod H1 variant S K G T L V Q T K G T G A] as the binder, how does the “peptide microarray binding signal” value read?
A: The value was 0.0147 ± 0.00052.

Q: How did the “peptide microarray binding signal” value turn out when KSSKNPKKPKTVK [Unmod H1 variant K S S K N P K K P K T V K] was run?
A: Its value is 0.0061 ± 0.00013.

Q: KAKKPAATRKSSK [Unmod H1 variant K A K K P A A T R K S S K] was tested. Which “peptide microarray binding signal” value did it give?
A: Its value is 0.0133 ± 0.00041.

biological target: HaloTag-ING2 PHD (mouse Ing2 200-280); experiment: as above; conditions: peptide region: Unmod H1 variant; binder concentration: 10 nM
How it was run: as §1

Q: Which “peptide microarray binding signal” value does the source give for TKPGASKVATKTK [Unmod H1 variant T K P G A S K V A T K T K] here?
A: Its value is 0.00215 ± 5e-05.

Q: Which “peptide microarray binding signal” value does the source give for KSPAKAKAVKPKA [Unmod H1 variant K S P A K A K A V K P K A] here?
A: The value was 0.00167 ± 3.4e-05.

Q: For SKGTLVQTKGTGA [Unmod H1 variant S K G T L V Q T K G T G A], which “peptide microarray binding signal” value is on record?
A: Its value is 0.003939 ± 2.1e-05.

Q: Which “peptide microarray binding signal” value does the source give for KSSKNPKKPKTVK [Unmod H1 variant K S S K N P K K P K T V K] here?
A: Its value is 0.00185.

Q: With KAKKPAATRKSSK [Unmod H1 variant K A K K P A A T R K S S K] as the binder, how does the “peptide microarray binding signal” value read?
A: Its value is 0.00227 ± 5.2e-05.

same assay, conditions: peptide region: Unmod H1 variant; binder concentration: 100 nM

Q: For TKPGASKVATKTK [Unmod H1 variant T K P G A S K V A T K T K], which “peptide microarray binding signal” value is on record?
A: The value was 0.00694 ± 0.00026.

Q: With KSPAKAKAVKPKA [Unmod H1 variant K S P A K A K A V K P K A] as the binder, how does the “peptide microarray binding signal” value read?
A: Its value is 0.0159 ± 0.014.

Q: How did the “peptide microarray binding signal” value turn out when SKGTLVQTKGTGA [Unmod H1 variant S K G T L V Q T K G T G A] was run?
A: The value was 0.0162 ± 0.0012.

Q: For KSSKNPKKPKTVK [Unmod H1 variant K S S K N P K K P K T V K], which “peptide microarray binding signal” value is on record?
A: The value was 0.003543 ± 3.1e-05.

Q: For KAKKPAATRKSSK [Unmod H1 variant K A K K P A A T R K S S K], which “peptide microarray binding signal” value is on record?
A: Its value is 0.0068 ± 0.00046.

biological target: anti-H3K4me3 antibody ab8580; experiment: as above; conditions: peptide region: Unmod H1 variant; binder concentration: 1:2,000 dilution
How it was run: as §1

Q: For TKPGASKVATKTK [Unmod H1 variant T K P G A S K V A T K T K], which “peptide microarray binding signal” value is on record?
A: Its value is 0.00117 ± 0.00015.

Q: How did the “peptide microarray binding signal” value turn out when KSPAKAKAVKPKA [Unmod H1 variant K S P A K A K A V K P K A] was run?
A: The value was 0.000283.

Q: How did the “peptide microarray binding signal” value turn out when SKGTLVQTKGTGA [Unmod H1 variant S K G T L V Q T K G T G A] was run?
A: Its value is 0.000812 ± 6.2e-05.

Q: How did the “peptide microarray binding signal” value turn out when KSSKNPKKPKTVK [Unmod H1 variant K S S K N P K K P K T V K] was run?
A: Its value is 0.000774 ± 1.4e-05.

Q: For KAKKPAATRKSSK [Unmod H1 variant K A K K P A A T R K S S K], which “peptide microarray binding signal” value is on record?
A: Its value is 0.000755 ± 1.4e-05.

same assay, conditions: peptide region: Unmod H1 variant; binder concentration: 1:10,000 dilution

Q: Which “peptide microarray binding signal” value does the source give for TKPGASKVATKTK [Unmod H1 variant T K P G A S K V A T K T K] here?
A: The value was 0.00097 ± 9.9e-06.

Q: For KSPAKAKAVKPKA [Unmod H1 variant K S P A K A K A V K P K A], which “peptide microarray binding signal” value is on record?
A: The value was 0.000571 ± 1.1e-05.

Q: For SKGTLVQTKGTGA [Unmod H1 variant S K G T L V Q T K G T G A], which “peptide microarray binding signal” value is on record?
A: The value was 0.0012 ± 2.4e-05.

Q: Which “peptide microarray binding signal” value does the source give for KSSKNPKKPKTVK [Unmod H1 variant K S S K N P K K P K T V K] here?
A: The value was 0.000913.

Q: KAKKPAATRKSSK [Unmod H1 variant K A K K P A A T R K S S K] was tested. Which “peptide microarray binding signal” value did it give?
A: Its value is 0.00103 ± 2.1e-05.

biological target: anti-H3K9me3 antibody ab8898; experiment: as above; conditions: peptide region: Unmod H1 variant; binder concentration: 1:2,000 dilution
How it was run: as §1

Q: With TKPGASKVATKTK [Unmod H1 variant T K P G A S K V A T K T K] as the binder, how does the “peptide microarray binding signal” value read?
A: The value was 0.000302 ± 6.2e-06.

Q: For KSPAKAKAVKPKA [Unmod H1 variant K S P A K A K A V K P K A], which “peptide microarray binding signal” value is on record?
A: Its value is 0.000196 ± 2.1e-06.

Q: How did the “peptide microarray binding signal” value turn out when SKGTLVQTKGTGA [Unmod H1 variant S K G T L V Q T K G T G A] was run?
A: Its value is 0.000211 ± 2.2e-06.

Q: How did the “peptide microarray binding signal” value turn out when KSSKNPKKPKTVK [Unmod H1 variant K S S K N P K K P K T V K] was run?
A: The value was 0.000181.

Q: How did the “peptide microarray binding signal” value turn out when KAKKPAATRKSSK [Unmod H1 variant K A K K P A A T R K S S K] was run?
A: Its value is 0.000211 ± 2.2e-06.

same assay, conditions: peptide region: Unmod H1 variant; binder concentration: 1:10,000 dilution

Q: With TKPGASKVATKTK [Unmod H1 variant T K P G A S K V A T K T K] as the binder, how does the “peptide microarray binding signal” value read?
A: Its value is 0.000692 ± 7.3e-06.

Q: Which “peptide microarray binding signal” value does the source give for KSPAKAKAVKPKA [Unmod H1 variant K S P A K A K A V K P K A] here?
A: The value was 0.000577 ± 6.2e-06.

Q: Which “peptide microarray binding signal” value does the source give for SKGTLVQTKGTGA [Unmod H1 variant S K G T L V Q T K G T G A] here?
A: Its value is 0.00075 ± 7.9e-06.

Q: How did the “peptide microarray binding signal” value turn out when KSSKNPKKPKTVK [Unmod H1 variant K S S K N P K K P K T V K] was run?
A: The value was 0.00075 ± 7.9e-06.

Q: With KAKKPAATRKSSK [Unmod H1 variant K A K K P A A T R K S S K] as the binder, how does the “peptide microarray binding signal” value read?
A: The value was 0.00075 ± 7.9e-06.
